Molecules are shown by their SMILES. A structure can be active in one record and inactive in another. Calls of active or inactive are those of the source. How the source made its calls, unless noted: active means hit-call score of the fitted dose curve at least 0.9, where 1 is the maximum; inactive means score below 0.9.

Test system in one assay: not listed separately
In words: CCTE_Shafer_MEA_dev_network_spike_number: CCTE's Neural Network Formation Assay for Number of Network Spikes, Shafer Lab (AID 2284048).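 Further: synchronized bursts across electrodes counted on days 5 7 9 12 and integrated as AUC.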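 On AC50: fit as a loss of signal meaning fewer network spikes than DMSO.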 In outline: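 Number of network spikes (coordinated firing across electrodes) recorded on days 5, 7, 9 and 12 and summarised as area under the curve. Rat cortical cultures on MEA, continuous compound exposure with full medium/treatment exchange at DIV 5 and 9.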
`C=CC(=O)OCC(F)(F)C(F)(F)C(F)(F)C(F)(F)COC(=O)C=C`: the half-maximal activity concentration (AC50) is 2.28 µM (active). For `O=C(O)C(F)(F)C(F)(F)C(F)(F)F`, the result was inactive. `CC(C)(C)C(=O)CC(=O)C(F)(F)C(F)(F)C(F)(F)F`: the outcome was inactive. As for `FC(F)(F)C(F)(F)CNCC(F)(F)C(F)(F)F`, the compound was classed as inactive. The same measure, in the same setting: to `Cc1ccc(S(=O)(=O)OCC(F)(F)C(F)(F)C(F)(F)C(F)(F)C(F)(F)C(F)F)cc1` belongs “inactive”; to `O=S(=O)(OCC(F)F)C(F)(F)F`, “inactive”; to `OCC(F)(F)C(F)(F)C(F)(F)F`, “inactive”.

As to `CC(CCl)OP(=O)(OC(C)CCl)OC(C)CCl` (stereo not given), the compound was called inactive. Still for that read-out and setting: then `FC(F)(F)C(F)(F)C(F)(F)C(F)(F)C(F)(F)CCI`, with “inactive”; and `O=C(O)C(F)(F)C(F)(F)C(F)(F)C(F)(F)C(F)(F)C(F)(F)C(F)(F)C(F)(F)Cl`, with “inactive”; and `O=C(O)C=C(C(F)(F)F)C(F)(F)F`, with “inactive”. On to `O=S(=O)(OCCOC(F)(F)F)C(F)(F)F`, for which the compound was called inactive.

On to `OCC(F)(F)C(F)(F)C(F)(F)C(F)F`, for which the compound was called inactive.

As to `OC[C@@H](O)[C@@H](O)[C@H](O)[C@@H](O)CO`, the outcome was inactive.

As to `OCC(F)(F)C(F)(F)C(F)(F)C(F)(F)C(F)(F)C(F)F`, the result was inactive.

For `N=C(N)C(F)(F)C(F)(F)C(F)(F)C(F)(F)C(F)(F)C(F)(F)C(F)(F)F`, the compound was classed as inactive. Same read-out and setting: then `O=C(O)C(F)(F)C(F)(F)C(F)(F)C(F)(F)C(F)(F)C(F)(F)C(F)(F)C(F)(F)C(F)(F)C(F)F`, with “inactive”; and `O=P(O)(O)OCCC(F)(F)C(F)(F)C(F)(F)C(F)(F)C(F)(F)C(F)(F)F`, with “inactive”; and `NC(=O)C(F)(F)C(F)(F)C(F)(F)C(F)(F)F`, with “inactive”. As for `O=C(O)C(F)(F)C(F)(F)C(F)F`, the compound was called inactive.

Consider `OCCCC(F)(F)C(F)(F)C(F)(F)F`, for which the compound was called inactive. Same read-out and setting: then `COC(=O)CCC(F)(F)C(F)(F)C(F)(F)C(F)(F)F`, with “inactive”; and `FC(F)(F)C(F)(F)C(F)(F)C(F)(F)C(F)(F)C(F)(F)CC1CO1` (stereo not given), with “inactive”.

Test system in another assay: not listed separately
Kind of assay: CCTE_Shafer_MEA_dev_network_spike_peak: CCTE's Neural Network Formation Assay for Mean Number of Electrodes in Network Spike, Shafer Lab (AID 2284049).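 On AC50: fitted for loss of signal meaning fewer electrodes in network spikes than DMSO.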 In outline:
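Rat cortical primary culture, 1.5 x 10^5 cells/well, 48-well MEA (16 electrodes/well). Dosing day 0 through DIV 12, full media/compound exchange DIV 5, 9. AxIS adaptive spike detection; AUC over days 5/7/9/12; loss-of-signal vs DMSO.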
As for `C=CC(=O)OCC(F)(F)C(F)(F)C(F)(F)C(F)(F)COC(=O)C=C`, the concentration at half-maximal activity (AC50) is 4.19 µM (active). As for `O=C(O)C(F)(F)C(F)(F)C(F)(F)F`, the call was inactive. `CC(C)(C)C(=O)CC(=O)C(F)(F)C(F)(F)C(F)(F)F`: the AC50 is 23.7 µM (active). Take `FC(F)(F)C(F)(F)CNCC(F)(F)C(F)(F)F`: the result was inactive. Still for that read-out and setting: to `Cc1ccc(S(=O)(=O)OCC(F)(F)C(F)(F)C(F)(F)C(F)(F)C(F)(F)C(F)F)cc1` belongs “inactive”; to `O=S(=O)(OCC(F)F)C(F)(F)F`, “inactive”; to `OCC(F)(F)C(F)(F)C(F)(F)F`, “inactive”. As to `CC(CCl)OP(=O)(OC(C)CCl)OC(C)CCl` (stereo not given), the AC50 was 50 µM (active) and the outcome was inactive. For `FC(F)(F)C(F)(F)C(F)(F)C(F)(F)C(F)(F)CCI`, the concentration at half-maximal activity (AC50) is 22.3 µM (active).

With `O=C(O)C(F)(F)C(F)(F)C(F)(F)C(F)(F)C(F)(F)C(F)(F)C(F)(F)C(F)(F)Cl`, the result was inactive. The same measure, in the same setting: then `O=C(O)C=C(C(F)(F)F)C(F)(F)F`, with “inactive”. Take `O=S(=O)(OCCOC(F)(F)F)C(F)(F)F`: the call was inactive. In the case of `OCC(F)(F)C(F)(F)C(F)(F)C(F)F`, the outcome was inactive. Same read-out and setting: to `OC[C@@H](O)[C@@H](O)[C@H](O)[C@@H](O)CO` belongs “inactive”; to `OCC(F)(F)C(F)(F)C(F)(F)C(F)(F)C(F)(F)C(F)F`, “inactive”.

As for `N=C(N)C(F)(F)C(F)(F)C(F)(F)C(F)(F)C(F)(F)C(F)(F)C(F)(F)F`, the AC50 was 26.8 µM (active). On to `O=C(O)C(F)(F)C(F)(F)C(F)(F)C(F)(F)C(F)(F)C(F)(F)C(F)(F)C(F)(F)C(F)(F)C(F)F`, for which the outcome was inactive. On the same count and under the same terms, to `O=P(O)(O)OCCC(F)(F)C(F)(F)C(F)(F)C(F)(F)C(F)(F)C(F)(F)F` belongs “inactive”. For `NC(=O)C(F)(F)C(F)(F)C(F)(F)C(F)(F)F`, the outcome was inactive.

As for `O=C(O)C(F)(F)C(F)(F)C(F)F`, the result was inactive. Same read-out and setting: then `OCCCC(F)(F)C(F)(F)C(F)(F)F`, with “inactive”; and `COC(=O)CCC(F)(F)C(F)(F)C(F)(F)C(F)(F)F`, with “inactive”; and `FC(F)(F)C(F)(F)C(F)(F)C(F)(F)C(F)(F)C(F)(F)CC1CO1` (stereo not given), with “inactive”.

The next assay deals with DIO2 (gene 1734). In words: CCTE_GLTED_hDIO2: CCTE's human Deiodinase 2 (DIO2) Inhibition Assay, Great Lakes Toxicology and Ecology Division (GLTED) Lab (AID 2284050; active means hit-call score of the fitted dose curve at least 0.9, where 1 is the maximum). As to the method:
CCTE_GLTED_hDIO2 is a cell-free, single-readout assay designed to test the inhibitory activity of chemicals toward human iodothyronine Deiodinase type 2 (DIO2) enzyme. Enzyme is incubated in presence of test chemical for 3 hours during which uninhibited enzyme liberates free iodide from substrate. Free iodide is measured in a second step using the Sandell-Kolthoff method.CCTE_GLTED_hDIO2 is the assay component measured from the CCTE_GLTED_hDIO2 assay. It is designed to make measurements of enzyme activity, a form of enzyme reporter, as detected with absorbance signals by spectrophotometry.Data from the assay component CCTE_GLTED_hDIO2 was analyzed into 1 assay endpoint. This assay endpoint, CCTE_GLTED_hDIO2, was analyzed in the positive analysis fitting direction relative to DMSO as the negative control and baseline of activity. Using a type of enzyme reporter, loss-of-signal activity can be used to understand changes in the enzymatic activity as they relate to the gene DIO2. Furthermore, this assay endpoint can be referred to as a primary readout, because the performed assay has only produced 1 assay endpoint. To generalize the intended target to other relatable targets, this assay endpoint is annotated to the 'deiodinase' intended target family, where the subfamily is 'deiodinase Type 2'.
Human deiodinase type 2 (hDIO2) assay, developed at Great Lakes Toxicology and Ecology Division (GLTED) within the EPA's Center for Computational Toxicology and Exposure (CCTE), is designed to test the chemicals' ability to inhibit DIO2. Assay is based on iodide release measured by the Sandell-Kolthoff method and is run in 96-well plate format with assay plates run in triplicate (n=3). The method used for the deiodinase assay was largely based on Renko et al. (2012, 2015). These works describe the utilization of the SK reaction to measure deiodinase-liberated iodide in a 96-well-plate format. The SK reaction is based on the reduction of the yellow-colored cerium IV to the non-colored cerium III by arsenic, with the rate of this reaction increased in the presence of iodide in a concentration-dependent manner (Sandell and Kolthoff, 1937). Iodinated test chemicals can interfere as competitive inhibitors, or if the stock chemical has contaminating free-iodide present. Other chemicals, e.g.: nitrite, iron, and thiocyanate can interfere with the Sandell-Kolthoff reaction (see Sandell and Kolthoff, 1937).
On to `C=CC(=O)OCC(F)(F)C(F)(F)C(F)(F)C(F)(F)COC(=O)C=C`, for which the AC50 was 12.8 µM (active). For the compound `c1ccc(B(c2ccccc2)c2ccccc2)cc1`, the AC50 is 57.7 µM (active). With `O=C(O)C(F)(F)C(F)(F)C(F)(F)C(F)(F)C(F)(F)C(F)(F)C(F)(F)C(F)(F)Cl`, the AC50 is 100 µM (active). Regarding `O=C(O)C(F)(F)C(F)(F)C(F)(F)C(F)(F)C(F)(F)C(F)(F)C(F)(F)C(F)(F)C(F)(F)C(F)(F)C(F)(F)C(F)(F)F`, the AC50 was 74.9 µM (active).

`O=C(O)C(F)(F)C(F)(F)C(F)(F)C(F)(F)C(F)(F)C(F)(F)C(F)(F)C(F)(F)C(F)(F)C(F)F`: the AC50 was 59.3 µM (active). For `CC(Cc1ccc(O)c(O)c1)C(C)Cc1ccc(O)c(O)c1` (stereo not given), the half-maximal activity concentration (AC50) was 19.3 µM (active). On to `O=C(Cl)C(F)(F)C(F)(F)C(F)(F)C(F)(F)C(F)(F)C(F)(F)C(F)(F)C(F)(F)F`, for which the half-maximal activity concentration (AC50) was 69.4 µM (active). On to `CCN(Cc1cccc(S(=O)(=O)O)c1)c1ccc(C(=C2C=CC(=[N+](CC)Cc3cccc(S(=O)(=O)O)c3)C=C2)c2ccc(O)cc2S(=O)(=O)[O-])cc1`, for which the half-maximal activity concentration (AC50) is 48.5 µM (active).

One may read the AC50 as the concentration at which the activity in the assay is half-maximal.
